Results: PubChem BioAssay (EPA / NIEHS)
Active and inactive are the calls of the source. The calls were made as follows: active = hit-call score of the fitted dose curve at least 0.9, where 1 is the maximum; inactive = score below 0.9.

Assay: APR_HepG2_MicrotubuleCSK_24hr: Apredica 24-hour HepG2 Assay for Microtubule CSK Stabilty (AID 2282909)
Conditions: HepG2 microtubule cytoskeleton imaging, actives raise or lower the signal
In short: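 Microtubule stability is scored from tubulin immunofluorescence in fixed HepG2 cells imaged at 20x. Cells receive ten compound concentrations up to 200 uM for 24 h; taxol and DMSO serve as positive and negative controls.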

Compound | outcome | AC50
OCCO | inactive | 
Cc1cc(F)ccc1-c1cc(N2CC[C@@H](O)[C@H]2CO)ncc1N(C)C(=O)C(C)(C)c1cc(C(F)(F)F)cc(C(F)(F)F)c1 | inactive | 
CC(O)CC(C)(C)O (stereo unspecified) | inactive | 
CC1(C)NC(=O)N(c2ccc([N+](=O)[O-])c(C(F)(F)F)c2)C1=O | inactive | 
CCCCOC(=O)c1ccc(O)cc1 | inactive | 
Oc1ccccc1 | inactive | 
CC(C)(C)c1cc(/C=C2\SC(N)=NC2=O)cc(C(C)(C)C)c1O |  | 29.5 µM (active)
O=C=NCCCCCCN=C=O | inactive | 
NCc1cccc(C2CCN(C(=O)c3ccc(C#Cc4ccccc4F)o3)CC2)c1 |  | 61.3 µM (active)
CN(C)C(=O)C1(N2CCCCC2)CCN(CC[C@@]2(c3ccc(Cl)c(Cl)c3)CN(C(=O)c3ccccc3)CCO2)CC1 |  | 65.2 µM (active)
Cc1occc1C(=O)Nc1ccc(C(=O)N2CCC(F)(F)/C(=C\C(=O)N3CCC(N4CCCCC4)CC3)c3ccccc32)cc1 | inactive | 
C[C@]12CC[C@@H]3c4ccc(O)cc4CC[C@H]3[C@@H]1CCC2=O | inactive | 
COc1cc(C(=O)NC2CCN(C)CC2)ccc1Nc1ncc2c(n1)N(C1CCCC1)CC(F)(F)C(=O)N2C | inactive | 
O=C(O)Cc1cc(I)c(Oc2ccc(O)c(I)c2)c(I)c1 | inactive | 
Cc1oc2c(NC(=O)c3c(Cl)cccc3Cl)cccc2c1C(C)(C)O | inactive | 
O=CCCCC=O | inactive | 
CC[C@H](NC(=O)c1cc(F)ccc1NS(=O)(=O)c1cccc2cccnc12)c1ccccc1 | inactive | 
O=c1ccc2ccccc2o1 | inactive | 
c1ccc(C[n+]2cccc3ccccc32)cc1 |  | 100 µM (active)

Compound | outcome | AC50
O=C(OCCCCCCOC(=O)c1ccccc1)c1ccccc1 | inactive | 
CCCCCCCCN(C)CCCCCCCC | inactive | 
Cc1ncc(CO)c(CO)c1O | inactive | 
Oc1ccc2ccccc2c1 | inactive | 
CCCCCCCCCCCC[N+](C)(C)C | inactive | 
c1ccc2ccccc2c1 | inactive | 
CCCCCCCC[Si](OCC)(OCC)OCC | inactive | 
OC12N=C(c3ccccc3)SC1Cc1cc(Cl)ccc12 (stereo unspecified) | inactive | 
CN1C(=O)N(c2ccccc2Br)Cc2cnc(Nc3ccc4c(c3)OCC(CO)O4)nc21 (stereo unspecified) | inactive | 
CC(C)(C)c1csc(-c2cc3cc(OCc4ccccc4CC(=O)O)ccc3o2)n1 | inactive | 
CN(C[C@@H](CC[N+]12CCC(C3CCCCC3)(CC1)CC2)c1ccc(Cl)c(Cl)c1)C(=O)c1cc(C(F)(F)F)cc(C(F)(F)F)c1 |  | 34.3 µM (active)
CCCCCCCCCCCO | inactive | 
Clc1cc(Cl)c2c(c1)N=C1CCCCCN1C2 | inactive | 
O=C(O)Cn1c(=O)n(Cc2ccc(Br)cc2F)c(=O)c2ccc(Cl)cc21 | inactive | 
CC[C@@H]1C[C@H](N(Cc2cc(C(F)(F)F)cc(C(F)(F)F)c2)C(C)=O)c2cc(C(F)(F)F)ccc2N1C(=O)OC(C)C | inactive | 
CCCCCCCCOC(=O)c1cc(O)c(O)c(O)c1 |  | 171 µM (active)
CC/C(=C(/CC)c1ccc(O)cc1)c1ccc(O)cc1 | inactive | 
c1ccc2n[nH]nc2c1 | inactive | 
Cc1cn([C@H]2C[C@H](N=[N+]=[N-])[C@@H](CO)O2)c(=O)[nH]c1=O | inactive | 

Assay: APR_HepG2_MitoticArrest_24hr: Apredica 24-hour HepG2 Assay for Mitotic Arrest (AID 2282910)
Conditions: high-content imaging, actives raise or lower the signal
In short: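 HepG2, 24 hr dosing, 0.39–200 uM, 0.5% DMSO final. Formaldehyde-fixed, Triton-permeabilised, anti-phospho-histone H3 plus Hoechst. ArrayScan imaging at 20x; bidirectional fit vs DMSO baseline.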

Compound | outcome | AC50
OCCO | inactive | 
Cc1cc(F)ccc1-c1cc(N2CC[C@@H](O)[C@H]2CO)ncc1N(C)C(=O)C(C)(C)c1cc(C(F)(F)F)cc(C(F)(F)F)c1 | inactive | 
CC(O)CC(C)(C)O (stereo unspecified) | inactive | 
CC1(C)NC(=O)N(c2ccc([N+](=O)[O-])c(C(F)(F)F)c2)C1=O | inactive | 
CCCCOC(=O)c1ccc(O)cc1 | inactive | 
Oc1ccccc1 | inactive | 
CC(C)(C)c1cc(/C=C2\SC(N)=NC2=O)cc(C(C)(C)C)c1O |  | 52.3 µM (active)
O=C=NCCCCCCN=C=O | inactive | 
NCc1cccc(C2CCN(C(=O)c3ccc(C#Cc4ccccc4F)o3)CC2)c1 |  | 18.6 µM (active)
CN(C)C(=O)C1(N2CCCCC2)CCN(CC[C@@]2(c3ccc(Cl)c(Cl)c3)CN(C(=O)c3ccccc3)CCO2)CC1 |  | 13.1 µM (active)
Cc1occc1C(=O)Nc1ccc(C(=O)N2CCC(F)(F)/C(=C\C(=O)N3CCC(N4CCCCC4)CC3)c3ccccc32)cc1 | inactive | 
C[C@]12CC[C@@H]3c4ccc(O)cc4CC[C@H]3[C@@H]1CCC2=O | inactive | 
COc1cc(C(=O)NC2CCN(C)CC2)ccc1Nc1ncc2c(n1)N(C1CCCC1)CC(F)(F)C(=O)N2C | inactive | 
O=C(O)Cc1cc(I)c(Oc2ccc(O)c(I)c2)c(I)c1 | inactive | 
Cc1oc2c(NC(=O)c3c(Cl)cccc3Cl)cccc2c1C(C)(C)O | inactive | 
O=CCCCC=O | inactive | 
CC[C@H](NC(=O)c1cc(F)ccc1NS(=O)(=O)c1cccc2cccnc12)c1ccccc1 | inactive | 
O=c1ccc2ccccc2o1 | inactive | 
c1ccc(C[n+]2cccc3ccccc32)cc1 | inactive | 

Compound | outcome | AC50
O=C(OCCCCCCOC(=O)c1ccccc1)c1ccccc1 | inactive | 
CCCCCCCCN(C)CCCCCCCC | inactive | 
Cc1ncc(CO)c(CO)c1O | inactive | 
Oc1ccc2ccccc2c1 | inactive | 
CCCCCCCCCCCC[N+](C)(C)C |  | 50.2 µM (active)
c1ccc2ccccc2c1 | inactive | 
CCCCCCCC[Si](OCC)(OCC)OCC | inactive | 
OC12N=C(c3ccccc3)SC1Cc1cc(Cl)ccc12 (stereo unspecified) | inactive | 
CN1C(=O)N(c2ccccc2Br)Cc2cnc(Nc3ccc4c(c3)OCC(CO)O4)nc21 (stereo unspecified) |  | 2.93 µM (active)
CC(C)(C)c1csc(-c2cc3cc(OCc4ccccc4CC(=O)O)ccc3o2)n1 | inactive | 
CN(C[C@@H](CC[N+]12CCC(C3CCCCC3)(CC1)CC2)c1ccc(Cl)c(Cl)c1)C(=O)c1cc(C(F)(F)F)cc(C(F)(F)F)c1 |  | 33.4 µM (active)
CCCCCCCCCCCO |  | 104 µM (active)
Clc1cc(Cl)c2c(c1)N=C1CCCCCN1C2 | inactive | 
O=C(O)Cn1c(=O)n(Cc2ccc(Br)cc2F)c(=O)c2ccc(Cl)cc21 | inactive | 
CC[C@@H]1C[C@H](N(Cc2cc(C(F)(F)F)cc(C(F)(F)F)c2)C(C)=O)c2cc(C(F)(F)F)ccc2N1C(=O)OC(C)C | inactive | 
CCCCCCCCOC(=O)c1cc(O)c(O)c(O)c1 |  | 50.8 µM (active)
CC/C(=C(/CC)c1ccc(O)cc1)c1ccc(O)cc1 |  | 50 µM (active)
c1ccc2n[nH]nc2c1 | inactive | 
Cc1cn([C@H]2C[C@H](N=[N+]=[N-])[C@@H](CO)O2)c(=O)[nH]c1=O | inactive | 
